Among the data in PubChem BioAssay (NCI) are growth inhibition values, retold here.

The nature of this experiment: NCI Yeast Anticancer Drug Screen. Data for the mlh1 strain (AID 171).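 Also: 0% = growth of vehicle-treated control cultures of the same strain.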 The following applies: S. cerevisiae mlh1 strain growth inhibition, active compounds read high. The procedure: Growth inhibition of yeast strains with defined genetic alterations is measured as a screen for potential anti-cancer activity. Selected strains with alterations in DNA damage repair or cell cycle control were exposed to compounds and growth inhibition was measured relative to vehicle treated controls. The strain used in this assay is mlh1

The structures appear in SMILES notation. The panel holds about 79,000 compounds, 15% with a hit somewhere; the sample as a whole holds those more often. Values without a mark were called inactive. Active and inactive are the calls of the source. Rule as the data show it: active = growth inhibition above about 70%; inactive = the rest.

Take `COC(=O)c1oc([N+](=O)[O-])c(Cl)c1Cl`: the growth inhibition (at 1.2 µM) is 77% (active); the growth inhibition (at 3.7 µM) was 62%; the growth inhibition (at 11.0 µM) was 78% (active); the growth inhibition (at 33.0 µM) is 99% (active); the growth inhibition (at 100.0 µM) is 99% (active).
Regarding `OCCNCCOc1ccc(/C(=C(/Cl)c2ccccc2)c2ccccc2)cc1`, the growth inhibition runs as follows: (at 1.2 µM) 7%; (at 3.7 µM) 12%; (at 11.0 µM) 67%; (at 33.0 µM) 98% (active); (at 100.0 µM) 98% (active).
With `C=C(CCCO)[C@@H]1CC[C@@](C)(O)[C@H]1C`, the growth inhibition runs as follows: (at 1.2 µM) -20%; (at 3.7 µM) -23%; (at 11.0 µM) -39%; (at 33.0 µM) -31%; (at 100.0 µM) -48%.
The corresponding values for `C/C(=N\NC(=S)NNC(=S)N(C)c1ccccc1)c1ccccn1` are 21%, 41%, 97% (active), 98% (active) and 83% (active).
Turning to `N#Cc1sc2c(c1OC(=O)c1ccco1)c(=O)n(-c1ccccc1)c(=S)n2-c1ccccc1`, the growth inhibition is, setting by setting: (at 1.2 µM) -4%; (at 3.7 µM) -2%; (at 11.0 µM) -2%; (at 33.0 µM) -5%; (at 100.0 µM) -3%.
As for `COc1cc(NCc2ccc3nc(N)nc(N)c3c2C)cc(OC)c1OC`, the growth inhibition (at 1.2 µM) is -4%; the growth inhibition (at 3.7 µM) is -6%; the growth inhibition (at 11.0 µM) was -5%; the growth inhibition (at 33.0 µM) was 5%; the growth inhibition (at 100.0 µM) was 56%.
Take `CCCCC(CC)C(=O)Oc1ccc(C(=O)c2ccccc2)c(O)c1` (stereo not given): the growth inhibition runs as follows: (at 1.2 µM) -9%; (at 3.7 µM) -10%; (at 11.0 µM) 3%; (at 33.0 µM) 55%; (at 100.0 µM) 97% (active).
As to `CC(C)(C)[OH+][O-].[O-]c1ccc(Cl)cc1C=Nc1ccc(Cl)cc1[O-].[O]=[V]`, the growth inhibition reads like this: (at 1.2 µM) 8%; (at 3.7 µM) 10%; (at 11.0 µM) 9%; (at 33.0 µM) 15%; (at 100.0 µM) 38%.
